The list is not random: actives were taken first. Their share in the collection is about 3.5%.
DNMT1 block – blocks human DNA methyltransferase DNMT1; AID 588458; DNMT1 molecular beacon, Hinp1I cleavage, fluorescence; inhibition (reported as % activation of signal), % at 10 µM; P26358; hit rate 0.83% among 360,000; in the data active means inhibition above about 50%
UHRF1 MBD2 ctr – blocks human UHRF1 binding to methylated DNA. UHRF1 binding to methylated oligo, TR-FRET. inhibition, % at 4.4 µM. hit rate 0.75% among 370,000. AID 687016; in the data active means inhibition above about 21%;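 further: UHRF1 SRA domain binding a hemimethylated CpG hairpin DNA probe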
rCAG binder-1 – binds r(CAG) RNA repeats; r(CAG) RNA repeat, TO-PRO-1 dye displacement fluorescence; inhibition, % at 3 µM; hit rate 1.3% among 370,000;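 active means inhibition above the plate cutoff, the mean of all test compounds on that plate plus 3 SD, cut at about 35% in these data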;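 further: higher means more dye released from RNA so lower well fluorescence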
MBD2 DNA inh – blocks human MBD2 binding to methylated DNA | AID 686964 | TR-FRET, MBD2 binding to methylated oligonucleotide | inhibition, % at 4.4 µM | hit rate 0.31% among 370,000; in the data active means inhibition above about 13%
Target sequence (Q9UBB5 whole entry, looked up): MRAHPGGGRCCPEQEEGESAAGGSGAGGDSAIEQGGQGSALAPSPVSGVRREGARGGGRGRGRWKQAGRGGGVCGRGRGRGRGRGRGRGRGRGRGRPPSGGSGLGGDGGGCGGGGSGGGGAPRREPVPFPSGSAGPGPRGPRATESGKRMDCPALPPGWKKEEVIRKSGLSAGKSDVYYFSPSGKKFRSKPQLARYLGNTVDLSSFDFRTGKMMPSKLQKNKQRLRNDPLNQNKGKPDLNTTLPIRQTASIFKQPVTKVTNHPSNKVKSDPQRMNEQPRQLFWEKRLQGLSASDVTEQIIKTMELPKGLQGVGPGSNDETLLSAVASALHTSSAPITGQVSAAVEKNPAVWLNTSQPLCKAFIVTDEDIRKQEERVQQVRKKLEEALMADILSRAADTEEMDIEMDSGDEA
LEDGF integ inh – blocks HIV-1 LEDGF/p75-dependent DNA integration. TR-FRET IN-LEDGF/p75 DNA integration, Eu/Cy5. inhibition, % at 3.7 µM. hit rate 0.64% among 370,000. AID 743269;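 active means inhibition above the screen-wide mean plus 3 SD, cut at about 13% in these data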;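 further: signal is the Cy5 over europium emission ratio at 671 and 618 nm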
PG9 Ab binder – small molecules binding HIV-1 gp120 antibody PG9. TR-FRET gp120-PG9 antibody binding. inhibition, % at 6.7 µM. hit rate 0.43% among 360,000. AID 624416; in the data active means inhibition above about 8.5%
rCAG binder conf – r(CAG) RNA repeat binding, confirmation; shares compounds with rCAG binder-1; TO-PRO-1 dye displacement fluorescence; inhibition, % at 3 µM; hit rate 70% among 4,300; AID 652065;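 active means inhibition above a per-plate cutoff, the mean inhibition of sample wells plus 3 SD, cut at about 35% in these data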;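 further: loss of TO-PRO-1 fluorescence as compound displaces dye from 1x1 AA loop RNA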
DNA CAG counter – counter-screen for rCAG RNA binders: DNA CAG dye complex inhibitors | shares compounds with rCAG binder-1 | d(CAG) DNA oligo TO-PRO-1 dye displacement, fluorescence | inhibition, % at 3 µM | hit rate 94% among 4,300;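 active means inhibition above its plate's cutoff, the mean test-well inhibition plus 3 SD, cut at about 4.8% in these data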;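 further: hits displace the dye from DNA and so lower well fluorescence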
DNA CAG DR – DNA CAG dye complex inhibition, dose response counter-screen; shares compounds with rCAG binder-1; DNA CAG/GTC duplex TO-PRO-1 dye displacement fluorescence; IC50, µM; hit rate 20% among 250; AID 686960; in the data active means IC50 below about 10 µM
dCAG TOPRO ctr – counter-screen for rCAG binders: DNA CAG TO-PRO-1 complex inhibitors, late stage; hit rate 80% among 30; shares compounds with rCAG binder-1; IC50, µM; d(CAG) DNA duplex TO-PRO-1 dye displacement, fluorescence
rCAG binder-2 – molecules binding r(CAG) RNA repeats, late stage dose response; r(CAG) RNA TO-PRO-1 dye displacement, fluorescence; IC50, µM; shares compounds with rCAG binder-1; hit rate 100% among 30
Numbers stand for hits; - = inactive; . = not tested or not shown. Unless noted, how the calls were made is not given here.

SMILES	DNMT1 block	UHRF1 MBD2 ctr	rCAG binder-1	MBD2 DNA inh	LEDGF integ inh	PG9 Ab binder	rCAG binder conf	DNA CAG counter	others
O=C(CCN1C(=O)S/C(=C\c2ccccc2)C1=O)Nc1ccc(O)cc1C(=O)O	-	-	46	-	-	-	-	8.4
NC(=O)c1sc(-c2ccsc2)cc1NS(=O)(=O)c1ccc(C(F)(F)F)cc1	-	-	56	-	-	-	77	30	DNA CAG DR=7;dCAG TOPRO ctr=4.4;rCAG binder-2=1.5
O=C(O)C1CCN(C(=O)c2ccccc2N2C(=O)[C@@H]3Cc4c([nH]c5ccccc45)C(c4cccc(Cl)c4)N3C2=O)CC1 (stereo partly specified)	-	-	38.4	-	-	-	47.1	14.2
CCC[C@@H](/C=C/C(=O)OC(C)(C)C)Sc1ccc(C(C)(C)C)cc1	.	-	-	-	-	.	.	.
Cc1ccc(NC(=S)C2=C(O)c3ccccc3N(C)S2(=O)=O)cc1	-	-	58.6	-	-	-	34.9	8.7
O=c1cc(SCc2ccccc2)nc[nH]1	-	-	-	-	-	-	.	.
COc1ccc(C(=O)N2C(=S)NC(=O)/C2=C\c2ccc(C)cc2)cc1	-	-	64.2	-	-	-	66.3	31.4
Cc1ccc(S(=O)(=O)NC(=O)Cn2nnc(-c3ccccc3)c2COc2ccc3ccccc3c2)cc1	-	-	80	-	-	-	86	50
COC(=O)c1cccc(CSc2nc(-c3ccccc3)c(C#N)c(=O)[nH]2)c1	-	-	75	-	-	-	63	23
O=C(Nc1ccccc1Cl)c1ccc(S(=O)(=O)NCC2CCCO2)cc1 (stereo unspecified)	-	-	-	-	-	-	.	.
COc1ccc(Cn2c(O)c(/C=N/NC(=O)c3cccnc3)c3ccccc3c2=O)cc1	-	-	75	-	-	-	71	33	DNA CAG DR=-
CSCC[C@@H](CO)NC(=O)[C@H]1O[C@@H](n2ccc(N)nc2=O)[C@H](O)[C@@H]1O	-	-	-	-	-	-	.	.
Cc1ccc(NC(=O)C[n+]2cc(-c3ccc(C)cc3)n3c2CCC3)cc1	-	-	-	-	-	-	.	.
CCCc1c(C(=O)N/N=C/C(C)=C/c2ccccc2)nnn1-c1nonc1N	-	-	-	-	-	-	.	.
CC(=O)NNc1cc(C)nc(N)n1	-	-	66	-	-	-	-	-
CC(Oc1ccc(Cl)cc1Cl)C(=O)NC1=NN(c2ccccc2)C(=O)C1 (stereo unspecified)	-	-	58	-	-	-	53	25
CCN(CC)S(=O)(=O)c1ccc(NC(=O)c2ccc(Sc3nncn3C)c([N+](=O)[O-])c2)cc1	-	-	36	-	-	-	-	5.8
COc1ccc2c(c1)c[n+](C)c1c3cc(OC)c(OC)cc3ccc21	.	-	-	-	-	-	.	.
O=C(NCc1ccc(F)c(F)c1)C1CCCN(c2nc3ccccc3o2)C1 (stereo unspecified)	.	-	-	-	-	.	.	.
Cc1ccc(C)c(S(=O)(=O)Nc2nc(C)c(C(=O)Nc3ccccc3)s2)c1	-	-	46	-	-	-	36	9.0
CCN(C(=O)COC(=O)c1cc(S(=O)(=O)N(C)C)ccc1Cl)C1CCS(=O)(=O)C1 (stereo unspecified)	-	-	-	-	-	-	.	.
CCc1ccc(-c2csc3ncn(Cc4ccc(C(=O)O)cc4)c(=O)c23)cc1	-	-	35	-	-	-	-	7.7
CCC(=O)NC(=S)Nc1ccc(NC(=O)COc2ccc(Cl)c(C)c2)cc1	-	-	-	-	-	-	.	.
CCOC(=O)C1=CCN(S(=O)(=O)c2ccc(C)cc2)C1c1cccc2ccccc12 (stereo unspecified)	-	-	-	-	-	-	.	.
COc1ccc(CN(C)CC2CCCN(CCc3ccccc3C)C2)cc1O (stereo unspecified)	-	-	-	-	-	-	.	.
SMILES	DNMT1 block	UHRF1 MBD2 ctr	rCAG binder-1	MBD2 DNA inh	LEDGF integ inh	PG9 Ab binder	rCAG binder conf	DNA CAG counter	others
c1ccc(CN2CC[C@@H](Nc3nccn4ccnc34)C2)cc1	-	-	-	-	-	-	.	.
CCC(C)(C)C1CCc2c(sc(NC(=O)c3ccccc3C(=O)O)c2C#N)C1 (stereo unspecified)	-	-	91	-	-	-	84	56
Cc1ccc(S(=O)(=O)N(CC(=O)Nc2ccccc2C(=O)O)c2ccccc2)cc1	-	-	41	-	-	-	-	8.4
Cc1ccc(-c2nc(Nc3cccc(O)c3)c3ccccc3n2)cc1	-	-	37	-	-	-	-	10
Cc1ccc2nc(NC(=O)C3CCN(S(=O)(=O)c4cccs4)CC3)sc2c1	-	-	-	-	-	-	.	.
COc1ccc(OCCSc2nc3ccccc3n2CCC(=O)O)cc1	-	-	-	-	-	-	.	.
C[C@H](CO)N1C[C@H](C)[C@@H](CN(C)Cc2ccc(C(=O)O)cc2)Oc2ccc(NC(=O)Cn3cnnn3)cc2C1=O	-	-	-	-	-	-	.	.
O=C(O)Cc1sc(Nc2ccc(Cl)cc2)nc1-c1cccs1	.	-	57.8	-	-	-	53.8	29.3	DNA CAG DR=5.96
COc1ccccc1-n1c(C)cc(/C=C2/C(=N)N3C(=NC2=O)SN=C3S(C)(=O)=O)c1C	-	-	80	-	-	-	77	42
CC(C)(C)C1CCc2c(sc(NC(=O)C3CC=CCC3C(=O)O)c2C#N)C1 (stereo unspecified)	-	-	80	-	-	-	72	36
C/C(=N\N=C(/N)SC1CC(=O)N(c2cccc(Cl)c2)C1=O)c1cccs1 (stereo unspecified)	-	-	54	-	-	-	73	29	DNA CAG DR=-
COc1ccc(C(=O)COC(=O)/C=C/c2ccc(S(=O)(=O)Nc3cccc(S(N)(=O)=O)c3)cc2)cc1	-	-	46	-	-	-	60	20
O=C(OCc1cn(Cc2ccc(F)cc2)nn1)N1CCOCC1	.	-	-	-	-	.	.	.
COc1cc(/C=C(\C#N)C(=O)NCc2ccccc2)ccc1OCc1ccc(C(=O)O)cc1	-	-	43	-	-	-	-	5.9
Cc1ccc(Cc2c(-c3cccc(Cl)c3)nc3c(C)cc(Br)cn23)cc1	-	-	-	-	-	-	.	.

Screening results: PubChem BioAssay, several laboratories
